Test in all cases: DAPPL (digital affinity profiling via proximity ligation, sequencing); 10 mM Tris-HCl pH 7.5, 50 mM NaCl, 1 mM DTT, 4% glycerol, room temperature, 30 min; GST-TFs on glutathione beads, 16-mer random dsDNA library, 0.1% formaldehyde crosslink after washing; high values mean tight binding
What all share (conditions): protein: recombinant; tags: N-terminal GST; dsDNA, one strand shown

In one assay the target is T1, FLI1 (Homo sapiens, UniProt Q01543 1-452).
T1 sequence: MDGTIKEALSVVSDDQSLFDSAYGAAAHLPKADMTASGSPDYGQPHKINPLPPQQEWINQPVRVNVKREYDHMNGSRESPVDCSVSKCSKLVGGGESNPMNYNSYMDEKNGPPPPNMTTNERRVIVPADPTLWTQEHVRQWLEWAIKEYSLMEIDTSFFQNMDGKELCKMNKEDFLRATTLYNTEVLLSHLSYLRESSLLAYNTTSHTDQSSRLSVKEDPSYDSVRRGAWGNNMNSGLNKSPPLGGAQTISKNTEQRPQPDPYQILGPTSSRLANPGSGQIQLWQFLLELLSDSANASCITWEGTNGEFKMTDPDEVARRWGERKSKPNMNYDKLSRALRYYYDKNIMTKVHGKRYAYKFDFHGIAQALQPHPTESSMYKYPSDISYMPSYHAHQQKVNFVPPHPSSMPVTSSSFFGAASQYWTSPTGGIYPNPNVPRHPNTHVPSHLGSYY
The method in brief:
(§1)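 Pools were built from human transcription factors expressed in yeast as GST fusions, captured on glutathione beads and DNA-barcoded, along with a tag-only sample. Incubation with 200 nmole of a 16-mer random double-stranded DNA library lasted 30 min at room temperature in Tris/NaCl/DTT/glycerol buffer, and was followed by washing, 0.1% formaldehyde crosslinking, proximity ligation, PCR amplification and Illumina NextSeq500 sequencing. Binding signal is the quotient of each hexamer's read frequency for a factor and its frequency for the tag-only sample.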

The target of the next assay is T2, ELK1 (Homo sapiens, UniProt P19419 1-428).
T2 sequence: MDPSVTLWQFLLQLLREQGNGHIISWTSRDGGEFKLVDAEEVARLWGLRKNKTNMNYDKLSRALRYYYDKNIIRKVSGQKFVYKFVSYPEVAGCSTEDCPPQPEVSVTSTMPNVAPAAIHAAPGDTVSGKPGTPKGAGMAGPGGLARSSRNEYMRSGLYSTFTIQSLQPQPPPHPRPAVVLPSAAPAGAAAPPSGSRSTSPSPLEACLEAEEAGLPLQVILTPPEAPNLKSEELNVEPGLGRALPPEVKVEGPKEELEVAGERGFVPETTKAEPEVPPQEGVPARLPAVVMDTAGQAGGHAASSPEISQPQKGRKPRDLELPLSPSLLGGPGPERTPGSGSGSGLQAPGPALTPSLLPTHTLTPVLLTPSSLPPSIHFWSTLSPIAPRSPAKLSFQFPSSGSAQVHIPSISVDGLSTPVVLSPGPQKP
The method in brief:
as §1

Another assay has as its target T3, GABPA (Homo sapiens, UniProt Q06546 1-454).
T3 sequence: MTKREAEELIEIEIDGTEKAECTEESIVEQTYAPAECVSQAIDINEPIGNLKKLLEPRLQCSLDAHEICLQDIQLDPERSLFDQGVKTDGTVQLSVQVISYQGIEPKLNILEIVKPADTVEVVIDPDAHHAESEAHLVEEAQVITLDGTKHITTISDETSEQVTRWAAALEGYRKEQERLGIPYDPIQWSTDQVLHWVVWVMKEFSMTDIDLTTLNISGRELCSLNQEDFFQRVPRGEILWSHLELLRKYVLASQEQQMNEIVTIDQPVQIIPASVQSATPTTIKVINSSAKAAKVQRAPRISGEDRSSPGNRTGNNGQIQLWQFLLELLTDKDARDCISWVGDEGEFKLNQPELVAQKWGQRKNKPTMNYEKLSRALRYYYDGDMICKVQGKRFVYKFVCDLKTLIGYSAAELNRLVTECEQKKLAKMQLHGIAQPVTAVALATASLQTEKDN
The method in brief: as §1

In another assay the target is T4, ERG (Homo sapiens, UniProt P11308 1-479).
T4 sequence: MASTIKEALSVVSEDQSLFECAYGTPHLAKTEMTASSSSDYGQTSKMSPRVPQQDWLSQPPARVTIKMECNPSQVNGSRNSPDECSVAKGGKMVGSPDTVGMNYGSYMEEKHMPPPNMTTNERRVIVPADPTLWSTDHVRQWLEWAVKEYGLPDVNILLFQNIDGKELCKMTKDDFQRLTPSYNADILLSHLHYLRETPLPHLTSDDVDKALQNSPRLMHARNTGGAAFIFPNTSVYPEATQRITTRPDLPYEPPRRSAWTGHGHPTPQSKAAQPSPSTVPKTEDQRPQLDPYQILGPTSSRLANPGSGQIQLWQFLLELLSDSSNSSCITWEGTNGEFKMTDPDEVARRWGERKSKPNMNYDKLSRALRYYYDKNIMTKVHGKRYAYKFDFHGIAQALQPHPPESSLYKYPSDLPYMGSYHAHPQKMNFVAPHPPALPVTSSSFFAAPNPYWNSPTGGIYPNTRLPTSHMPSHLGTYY
The method in brief:
as §1

In another assay the target is ELF1 (Homo sapiens, UniProt P32519 1-619). The method in brief: as §1
A further assay concerns the target T5, EHF (Homo sapiens, UniProt Q9NZC4 1-300).
T5 sequence: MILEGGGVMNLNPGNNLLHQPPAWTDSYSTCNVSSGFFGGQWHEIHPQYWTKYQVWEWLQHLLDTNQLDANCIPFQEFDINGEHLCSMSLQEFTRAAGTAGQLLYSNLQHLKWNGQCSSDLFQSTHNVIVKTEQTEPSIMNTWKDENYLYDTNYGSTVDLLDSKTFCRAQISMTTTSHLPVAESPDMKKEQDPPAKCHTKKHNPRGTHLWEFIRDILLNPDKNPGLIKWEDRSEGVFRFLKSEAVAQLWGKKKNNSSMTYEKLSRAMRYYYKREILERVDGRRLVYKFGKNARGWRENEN
The method in brief: as §1

For the next assay, the target named is SPI1 (Homo sapiens, UniProt P17947 1-270). The method in brief:
as §1

The target of a further assay is SPIB (Homo sapiens, UniProt Q01892 1-262). The method in brief:
as §1

The next assay concerns the target T6, ELK3 (Homo sapiens, UniProt P41970 1-407).
T6 sequence: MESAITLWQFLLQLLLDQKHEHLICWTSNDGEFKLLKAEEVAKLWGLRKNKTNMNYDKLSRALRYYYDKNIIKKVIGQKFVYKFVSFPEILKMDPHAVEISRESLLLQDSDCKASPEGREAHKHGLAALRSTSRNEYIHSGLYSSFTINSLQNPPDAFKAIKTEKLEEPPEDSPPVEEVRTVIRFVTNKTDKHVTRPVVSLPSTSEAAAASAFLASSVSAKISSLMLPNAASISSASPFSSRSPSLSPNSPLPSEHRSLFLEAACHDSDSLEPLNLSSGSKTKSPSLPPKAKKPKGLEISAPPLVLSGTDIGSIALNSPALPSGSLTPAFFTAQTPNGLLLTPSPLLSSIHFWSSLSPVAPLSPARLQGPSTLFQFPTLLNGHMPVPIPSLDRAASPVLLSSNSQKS
The method in brief:
as §1

SPIB, sequence (Q01892 whole entry): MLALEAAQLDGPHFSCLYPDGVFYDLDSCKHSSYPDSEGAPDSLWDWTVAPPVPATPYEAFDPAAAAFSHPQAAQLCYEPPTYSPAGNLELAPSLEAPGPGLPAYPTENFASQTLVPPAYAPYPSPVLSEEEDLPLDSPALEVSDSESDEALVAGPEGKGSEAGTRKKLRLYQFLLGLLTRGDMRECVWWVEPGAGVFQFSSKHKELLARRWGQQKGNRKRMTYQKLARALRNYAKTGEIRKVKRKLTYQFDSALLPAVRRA
ELF1, sequence (P32519 whole entry): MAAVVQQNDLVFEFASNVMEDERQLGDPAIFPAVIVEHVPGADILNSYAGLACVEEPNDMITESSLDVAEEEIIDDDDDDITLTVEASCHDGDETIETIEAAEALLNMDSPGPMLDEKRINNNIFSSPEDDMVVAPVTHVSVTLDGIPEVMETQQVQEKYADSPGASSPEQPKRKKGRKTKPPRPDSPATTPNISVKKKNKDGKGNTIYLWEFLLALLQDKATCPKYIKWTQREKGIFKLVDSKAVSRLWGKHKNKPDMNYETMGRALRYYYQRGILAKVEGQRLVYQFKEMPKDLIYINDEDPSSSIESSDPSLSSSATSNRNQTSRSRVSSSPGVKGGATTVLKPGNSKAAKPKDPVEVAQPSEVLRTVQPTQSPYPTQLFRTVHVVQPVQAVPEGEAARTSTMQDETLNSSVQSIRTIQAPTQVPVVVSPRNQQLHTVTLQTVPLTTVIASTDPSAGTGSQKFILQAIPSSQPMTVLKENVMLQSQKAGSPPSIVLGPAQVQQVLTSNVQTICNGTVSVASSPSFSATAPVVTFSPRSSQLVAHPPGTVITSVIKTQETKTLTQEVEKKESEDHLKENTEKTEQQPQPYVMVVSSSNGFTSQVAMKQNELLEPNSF

For ATTGTT, the binding signal with FLI1 is 1.49 fold enrichment (6-mer frequency, TF over GST control); in the assay with ELK1, 1.42 fold enrichment (6-mer frequency, TF over GST control); in the assay with GABPA, 1.55 fold enrichment (6-mer frequency, TF over GST control); with ERG, 1.48 fold enrichment (6-mer frequency, TF over GST control); in the assay with ELF1, 1.38 fold enrichment (6-mer frequency, TF over GST control); in the assay with EHF, 1.53 fold enrichment (6-mer frequency, TF over GST control). Besides, the binding signal with SPI1 is 1.45 fold enrichment (6-mer frequency, TF over GST control); in the assay with SPIB, 1.57 fold enrichment (6-mer frequency, TF over GST control); in the assay with ELK3, 1.55 fold enrichment (6-mer frequency, TF over GST control).
For TAAGAA, the binding signal in the assay with FLI1 is 1.09 fold enrichment (6-mer frequency, TF over GST control); with ELK1, 1.1 fold enrichment (6-mer frequency, TF over GST control); in the assay with GABPA, 1.15 fold enrichment (6-mer frequency, TF over GST control); with ERG it was 1.05 fold enrichment (6-mer frequency, TF over GST control); in the assay with ELF1 it was 1.04 fold enrichment (6-mer frequency, TF over GST control); in the assay with EHF, 1.04 fold enrichment (6-mer frequency, TF over GST control). Further, the binding signal with SPI1 was 1.12 fold enrichment (6-mer frequency, TF over GST control); with SPIB it was 1.04 fold enrichment (6-mer frequency, TF over GST control); with ELK3, 1.15 fold enrichment (6-mer frequency, TF over GST control).
As to GCGCTT, the binding signal in the assay with FLI1 is 1.31 fold enrichment (6-mer frequency, TF over GST control); with ELK1, 1.36 fold enrichment (6-mer frequency, TF over GST control); with GABPA, 1.32 fold enrichment (6-mer frequency, TF over GST control); with ERG, 1.24 fold enrichment (6-mer frequency, TF over GST control); in the assay with ELF1, 1.31 fold enrichment (6-mer frequency, TF over GST control); with EHF it was 1.31 fold enrichment (6-mer frequency, TF over GST control). Moreover, the binding signal in the assay with SPI1 is 1.2 fold enrichment (6-mer frequency, TF over GST control); in the assay with SPIB, 1.45 fold enrichment (6-mer frequency, TF over GST control); with ELK3 it was 1.31 fold enrichment (6-mer frequency, TF over GST control).
In the case of AACAAC, the binding signal with FLI1 was 1.24 fold enrichment (6-mer frequency, TF over GST control); with ELK1, 1.31 fold enrichment (6-mer frequency, TF over GST control); with GABPA it was 1.24 fold enrichment (6-mer frequency, TF over GST control); with ERG it was 1.29 fold enrichment (6-mer frequency, TF over GST control); in the assay with ELF1, 1.3 fold enrichment (6-mer frequency, TF over GST control); with EHF, 1.29 fold enrichment (6-mer frequency, TF over GST control). For the same sequence, the binding signal in the assay with SPI1 is 1.3 fold enrichment (6-mer frequency, TF over GST control); in the assay with SPIB, 1.23 fold enrichment (6-mer frequency, TF over GST control); with ELK3, 1.34 fold enrichment (6-mer frequency, TF over GST control).
For ACTAGC, the binding signal with FLI1 is 1.23 fold enrichment (6-mer frequency, TF over GST control); with ELK1, 1.18 fold enrichment (6-mer frequency, TF over GST control); with GABPA, 1.26 fold enrichment (6-mer frequency, TF over GST control); in the assay with ERG, 1.21 fold enrichment (6-mer frequency, TF over GST control); with ELF1, 1.15 fold enrichment (6-mer frequency, TF over GST control); with EHF, 1.11 fold enrichment (6-mer frequency, TF over GST control). Further, the binding signal with SPI1 was 1.28 fold enrichment (6-mer frequency, TF over GST control); in the assay with SPIB, 1.22 fold enrichment (6-mer frequency, TF over GST control); with ELK3, 1.1 fold enrichment (6-mer frequency, TF over GST control).
In the case of GCTCAA, the binding signal with FLI1 was 1.05 fold enrichment (6-mer frequency, TF over GST control); with ELK1, 1.1 fold enrichment (6-mer frequency, TF over GST control); with GABPA it was 1.05 fold enrichment (6-mer frequency, TF over GST control); with ERG, 1.15 fold enrichment (6-mer frequency, TF over GST control); in the assay with ELF1 it was 1.09 fold enrichment (6-mer frequency, TF over GST control); with EHF, 1.13 fold enrichment (6-mer frequency, TF over GST control). Also, the binding signal with SPI1 was 1.09 fold enrichment (6-mer frequency, TF over GST control); in the assay with SPIB it was 1.1 fold enrichment (6-mer frequency, TF over GST control); with ELK3, 1.01 fold enrichment (6-mer frequency, TF over GST control).
With TTGGCA, the binding signal with FLI1 was 1.15 fold enrichment (6-mer frequency, TF over GST control); in the assay with ELK1 it was 1.23 fold enrichment (6-mer frequency, TF over GST control); with GABPA, 1.08 fold enrichment (6-mer frequency, TF over GST control); in the assay with ERG it was 1.15 fold enrichment (6-mer frequency, TF over GST control); with ELF1, 1.13 fold enrichment (6-mer frequency, TF over GST control); with EHF it was 1.08 fold enrichment (6-mer frequency, TF over GST control). Moreover, the binding signal with SPI1 is 1.16 fold enrichment (6-mer frequency, TF over GST control); in the assay with SPIB, 1.15 fold enrichment (6-mer frequency, TF over GST control); with ELK3, 1.17 fold enrichment (6-mer frequency, TF over GST control).
